Laboratory results: PubChem BioAssay AID2796 (The Scripps Research Institute Molecular Screening Center, 2010)
Hit rate of the full screen: of about 320,000 compounds, about 8,000 (2.5%) were called active. The sample as a whole holds a higher share of actives than the screen did. A number with no mark means an inactive call. Cut-off read from the data, not from the text of the source: active = activation above about 47%; inactive = the rest.

These molecules were tested against Aryl hydrocarbon receptor (Homo sapiens) (UniProt P35869) (assay: AHR activators, primary screen, cell-based, luminescence, luciferase reporter, human (AID 2796;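 note: 0% = vehicle wells and 100% = reference agonist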)). Conditions: AHR-responsive luciferase reporter cells, at 5 µM, active compounds read high.
Chain of Aryl hydrocarbon receptor (Homo sapiens) (P35869 whole entry, looked up): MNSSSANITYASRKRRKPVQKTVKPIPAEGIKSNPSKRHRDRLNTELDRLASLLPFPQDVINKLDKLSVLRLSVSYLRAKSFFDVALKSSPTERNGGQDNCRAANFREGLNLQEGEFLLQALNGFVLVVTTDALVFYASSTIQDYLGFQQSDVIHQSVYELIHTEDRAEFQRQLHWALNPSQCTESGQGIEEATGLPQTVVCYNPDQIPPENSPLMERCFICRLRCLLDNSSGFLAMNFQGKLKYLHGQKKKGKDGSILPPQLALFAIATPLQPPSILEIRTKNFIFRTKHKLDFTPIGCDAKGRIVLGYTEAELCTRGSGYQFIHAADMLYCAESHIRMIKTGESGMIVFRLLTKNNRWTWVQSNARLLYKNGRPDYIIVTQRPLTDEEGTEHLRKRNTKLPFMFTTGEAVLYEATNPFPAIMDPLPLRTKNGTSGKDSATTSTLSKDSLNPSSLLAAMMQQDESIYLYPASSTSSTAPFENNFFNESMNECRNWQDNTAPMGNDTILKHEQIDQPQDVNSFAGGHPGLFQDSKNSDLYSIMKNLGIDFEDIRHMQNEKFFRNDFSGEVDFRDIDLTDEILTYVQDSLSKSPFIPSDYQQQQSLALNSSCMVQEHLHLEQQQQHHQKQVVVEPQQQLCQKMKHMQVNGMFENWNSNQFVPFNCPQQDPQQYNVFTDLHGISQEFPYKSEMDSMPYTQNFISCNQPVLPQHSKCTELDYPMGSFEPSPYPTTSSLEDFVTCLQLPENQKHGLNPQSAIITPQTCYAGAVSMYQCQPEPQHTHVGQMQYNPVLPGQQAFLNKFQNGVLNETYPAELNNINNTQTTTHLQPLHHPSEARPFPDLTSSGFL

SMILES | activation
COc1ccccc1NC(=O)C(C)OC(=O)c1ccc(-n2cnnn2)cc1 (configuration not stated) | -0.41%
CC(C)[C@H](NC(=O)N1CCn2c1nc1ccccc12)C(=O)NCc1ccc2c(c1)OCO2 | 6.92%
Cc1nnc2n1N=C(c1ccccc1)CS2 | 1.52%
O=C(NC(=S)N1CCc2ccccc21)c1ccco1 | 8.66%
C/C(CC1CC(C)(C)OC1=O)=N/Nc1nc(-c2ccccc2)cs1 (configuration not stated) | 124% (active)
Cc1cc(Nc2ccc(Br)cc2F)n2ncnc2n1 | 7.31%
Cc1ccsc1C(=O)N[C@@H](C)c1nnc2ccccn12 | 1.3%
Cc1nnc(NC(=O)/C=C/c2ccco2)s1 | 120% (active)
CCOC(=O)c1ccc2[nH]c3c(c2c1)CCCC3NC=O (configuration not stated) | 115% (active)
O=C1c2cccc3cccc(c23)C(=O)N1c1cccc(O)c1 | -1.76%
CCn1c2ccccc2c2cc(CC(N)=O)ccc21 | 1.45%
CCOC(=O)c1ccc(NC(=O)C2CC(=O)N(c3ccc4c(c3)OCCO4)C2)cc1 (configuration not stated) | -1.04%
CCN(CC)C(=O)Oc1ccc(Br)cc1C(=O)Nc1ccc(F)c(Cl)c1 | 86.6% (active)
COc1cc(C)ccc1OCC(=O)OCC(=O)c1ccc[nH]1 | -3.4%
O=C(NC(=O)c1ccc(Cl)c(Cl)c1)OC1CCS(=O)(=O)C1 (configuration not stated) | 2.16%
COc1cccc(C(=O)Nc2cccnc2)c1OC | 19.2%
C#CCNc1ccc(C(=O)OCC)cc1 | -1.69%
Cc1ccc2c(Cl)c(C(=O)Nc3nn[nH]n3)sc2c1 | 1.09%
CCN(CC)CCN(C(=O)c1cc(Cl)sc1Cl)c1nc2cc3c(cc2s1)OCO3 | 72.1% (active)
CCc1ccc(CNC(=O)C2CCN(c3nnc(C)c4c(C)n(-c5ccc(C)cc5)nc34)CC2)cc1 | 1.85%
Cc1ccc(SCC2=NNC(=O)C2)cc1 | -1.28%
NS(=O)(=O)c1ccc(N=Cc2ccc(Br)s2)cc1 | 3.54%
COc1cccc(NC(=O)COc2cc(C)cc3oc(=O)cc(C)c23)c1 | 12.3%
O=[N+]([O-])c1cccc(C2=NCCS2)c1 | 0.6%
Cn1c(SCC(=O)c2ccccc2)ncc(C(=O)Nc2ccc(F)cc2)c1=O | 98.3% (active)

SMILES | activation
O=C(Cn1cnc2ccccc2c1=O)NCC1COc2ccccc2O1 (configuration not stated) | 0.29%
Cn1c(N2CCOCC2)c(C=O)c2ccccc21 | 1.65%
O=C(N/N=C\c1cccc(Br)c1)c1ccccc1-n1cccc1 | 64.9% (active)
COc1ccc(-c2cc(-c3ccc(N)cc3)nc(N)c2C#N)cc1OC | 79.4% (active)
CCCN(CCc1ccccc1)C1CCc2c(O)cccc2C1 (configuration not stated) | 3.78%
O=c1c(-c2ccc(Cl)cc2)[n+]([O-])c2ccccc2n1OCc1nc2ccccc2[nH]1 | 24.5%
CC(C)C(C(=O)NCc1ccco1)N(CC1CCCO1)C(=O)CNS(=O)(=O)c1ccc(F)cc1 (configuration not stated) | -0.85%
Cc1ccc(-c2csc(-c3cc(C)on3)n2)cc1 | -2.07%
CCOC(=O)/C=C/CN(C(=O)OC(C)(C)C)S(=O)(=O)N1CC=CC1 | -1.1%
COc1ccc(S(=O)(=O)NC(C)c2ccccc2)cc1C(=O)N1CCCCC1 (configuration not stated) | 2.64%
CCN(CC)c1ccc2cc(C(N)=O)/c(=N\NC(=O)c3ccncc3)oc2c1 | 78% (active)
C/C(=N\NC(=S)NC1CCCCC1)c1ccc(C)o1 | 8.26%
Cc1cccc(CS(=O)(=O)c2ncc(Cl)c(C(=O)Nc3ccc(F)cc3)n2)c1 | 27.3%
CCNC(=O)NC(=O)C(C)OC(=O)C1CCN(S(=O)(=O)c2ccccc2F)CC1 (configuration not stated) | -0.8%
O=C(Cc1ccccc1)NNC(=O)C1CCN(c2ncccn2)CC1 | 0.76%
c1ccc(-n2nnnc2-c2cccnc2)cc1 | 36.3%
CCSc1nsc(NC(=O)Nc2ccccc2OC)n1 | -2.87%
CC(=O)N1CC(C)c2scc(C)[n+]2-c2ccccc21 (configuration not stated) | -2.51%
O=C(COc1ccc(Br)cc1F)NCC1(N2CCCCC2)CCCCC1 | -0.81%
CN(C)/C=C1/Nc2ccccc2C1=O | 33.7%
CC(C(=O)NCCc1ccc(S(N)(=O)=O)cc1)N1C(=O)CC(C)(C)Sc2ccccc21 (configuration not stated) | 1.77%
CCOC(=O)Cc1csc(SCc2cc(=O)oc3cc(O)ccc23)n1 | -1.46%
CN(C)C(=O)c1ccc(NC(=O)COC(=O)c2cc3c(s2)CCCCC3)cc1 | -0.09%
Cc1ccc(NC(=O)C2CCC(C(C)(C)C)CC2)cc1S(=O)(=O)N1CCOCC1 (configuration not stated) | 1.24%
COn1c(-c2ccc(Cl)cc2Cl)nc2ncccc21 | 2.64%

SMILES | activation
O=c1[nH]c(-c2cccs2)nc2ccccc12 | 71.2% (active)
Cc1nc(NC(CC(C)C)C(=O)O)c2nc(C)oc2n1 (configuration not stated) | 1.08%
Cn1nc(-c2ccc(Cl)cc2)c2cc(C(=O)NCc3ccco3)sc21 | 79.7% (active)
Cc1ncoc1C(=O)NCCC(c1ccccc1)c1ccccc1 | 2.07%
CC(C)N1CCc2c(sc(NC(=O)Cc3ccccc3)c2C#N)C1 | 43.6%
CC(OC(=O)c1cc2ccccc2[nH]1)C(=O)N(C)c1ccccc1 (configuration not stated) | 28.8%
COc1ccccc1NC(=O)C1=C(C)NC2=C(C(=O)CCC2)C1c1ccc(C)o1 (configuration not stated) | 102% (active)
Cc1cc(N/N=C\c2ccc(Br)cc2)nc(-n2nc(C)cc2C)n1 | 27.3%
Cc1nc(SCC(=O)NC2CCCCC2C)c(C#N)c(C)c1C (configuration not stated) | -1.86%
Cc1ccc(-c2nc(-c3ccncc3)no2)c(C)c1 | 3.29%
N#CC1(NC(=O)COc2ccc3oc4ccccc4c3c2)CCCCC1 | 4.73%
FC(F)(F)c1cc(C(F)(F)F)c2ccc(N3CCN(c4ccccc4)CC3)nc2n1 | 3.17%
CCN(CC)P(=O)(C(NC(=O)OC)C(F)(F)C(F)(F)C(F)(F)C(F)F)N(CC)CC (configuration not stated) | -0.37%
COc1ccccc1NC(=O)Nc1nnc(Cc2ccc(F)cc2)s1 | 59.8% (active)
Cc1ccccc1CN1CCC(C(=O)Nc2ccc(Oc3cccnc3)cc2)CC1 | 1.47%
CC(=O)N1c2ccc(S(=O)(=O)N3CCCC(C(=O)Nc4ccc(C)cc4C)C3)cc2CC1C (configuration not stated) | 0.6%
O=C1NC[C@@H](Cc2ccc(O)cc2)N(CCc2cccc(F)c2)C1=O | -0.45%
Cc1noc(C)c1S(=O)(=O)N(C)C[C@H]1Oc2ccc(NC(=O)C3CCCCC3)cc2C(=O)N([C@H](C)CO)C[C@@H]1C | -1.72%
COc1ccc(CCNC(=O)C(=O)NCC2OCCN2S(=O)(=O)c2cccs2)cc1OC (configuration not stated) | -2.65%
Cc1cccc2cc(CN(Cc3nnnn3Cc3ccccc3)C3CCCC3)c(=O)[nH]c12 | 12.9%
CC(C)OCCCNC(=S)N1CCC(C(=O)c2ccc3c(c2)OCCO3)CC1 | 1.57%
CCC(C)(C(=O)NC1CCCCC1)N(C)C(=O)c1ccc2c(c1)OCO2 (configuration not stated) | -0.09%
N#CCSc1nc2ccc(N3CCOCC3)cc2c(=O)n1CCc1ccccc1 | 1.4%
COCCSc1nnc(NC(=O)CCS(=O)(=O)Cc2ccccc2)s1 | 22.7%
COc1cc(C(=O)Nc2nccs2)cc(OC)c1OC | 51.3% (active)

SMILES | activation
COc1cc(NC(=O)c2cc([N+](=O)[O-])ccc2Br)ccc1NC(=O)c1ccco1 | -4.72%
O=C(c1ccc(F)cc1)N1CCCC(C(=O)N2CCCCC2)C1 (configuration not stated) | -0.02%
CCn1c2ccccc2c2cc(NC(=O)COC(=O)c3ccccc3Br)ccc21 | 62.5% (active)
CC(C)CCNC(=O)C(C)N(C(=O)Cn1nnc(-c2ccc(F)cc2)n1)C1CCCC1 (configuration not stated) | -2.15%
CCn1c(NC(=O)c2nn(C)cc2Br)nc2ccccc21 | 122% (active)
Cc1cccc[n+]1CC(=O)c1ccccc1 | 1.77%
O=c1[nH]c2cccnc2n1-c1ccc([N+](=O)[O-])cc1 | 60.9% (active)
CC(C)C(C(=O)NC1CCCCC1)N(CC1CCCO1)C(=O)CNS(=O)(=O)c1ccc(F)cc1 (configuration not stated) | -1.33%
CSc1ccc(C#N)cc1NC(=O)c1cccc(Cl)c1 | 58.8% (active)
CCOC(=O)C1CCN(C(=O)CN2C(=O)NC(C)(c3ccc4cc(OC)ccc4c3)C2=O)CC1 (configuration not stated) | 0.29%
CN(CCc1ccccc1)C(=O)c1cccc(NC(=O)Cc2ccc([N+](=O)[O-])cc2)c1 | -0.06%
c1ccc(NCc2cccc3ccccc23)nc1 | 67.9% (active)
O=C(COC(=O)c1n[nH]c2ccccc12)Nc1ccccc1Br | 53.9% (active)
C[C@H](NC(=O)C1CCN(S(=O)(=O)c2ccccc2)CC1)C(=O)NCc1ccccc1 | 1.44%
CC(C)CNc1ncnc2c1cnn2Cc1ccc(Cl)cc1 | 0%
Cc1cc(C(=O)Nc2nnc(C3CC3)s2)c(C)s1 | 23.6%
O=S(=O)(c1ccc(Br)cc1)c1nc(-c2ccccc2)oc1N1CCOCC1 | 3.81%
CCc1ccc(NC(=O)c2ccc(Cn3cc([N+](=O)[O-])cn3)cc2)cc1 | 3.58%
CC(C)[C@H](NC(=O)N1c2ccccc2NC(=O)[C@@H]1C(C)C)C(=O)N[C@H](C(=O)O)c1ccccc1 | 0.48%
Oc1[nH]c2ccc(Br)cc2c1N=Nc1nn[nH]n1 | 16.2%
CCC(C(=O)OC)n1cnc2c(oc3ccccc32)c1=O (configuration not stated) | 2.16%
COc1cccc(NC(=S)N(CCc2c(C)[nH]c3ccccc23)Cc2ccco2)c1 | 12%
